# Test results: publication PMC7862700, “An all-to-all approach to the identification of sequence-specific readers for epigenetic DNA modifications on cytosine”
# What was measured:
# Experiment in all cases: DAPPL (digital affinity profiling via proximity ligation, sequencing); 10 mM Tris-HCl pH 7.5, 50 mM NaCl, 1 mM DTT, 4% glycerol, room temperature, 30 min; GST-TFs on glutathione beads, 16-mer random dsDNA library, 0.1% formaldehyde crosslink after washing; high values mean tight binding
# [1] = target: T1, FEV (Homo sapiens, UniProt Q99581 1-238); conditions: protein: recombinant; tags: N-terminal GST; dsDNA, one strand shown
# T1 sequence: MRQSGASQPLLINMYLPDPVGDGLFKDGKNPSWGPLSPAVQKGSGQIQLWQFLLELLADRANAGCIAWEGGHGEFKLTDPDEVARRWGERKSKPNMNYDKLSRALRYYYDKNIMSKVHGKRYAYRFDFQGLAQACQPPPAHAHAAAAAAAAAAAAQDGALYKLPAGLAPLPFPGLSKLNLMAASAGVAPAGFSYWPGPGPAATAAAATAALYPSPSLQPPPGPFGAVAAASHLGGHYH
# Outline: (§1)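 Yeast served to express human transcription factors as GST fusions, which were then captured on glutathione beads and labelled with DNA barcodes. Pooled with a tag-only sample, they were incubated with 200 nmole of a 16-mer random double-stranded DNA library for 30 min at room temperature in Tris/NaCl/DTT/glycerol buffer, washed, crosslinked with 0.1% formaldehyde, ligated by proximity, amplified by PCR and sequenced. Dividing each hexamer's read frequency for a factor by its frequency for the tag-only sample gives the binding signal.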
# [2] = target: ETV5 (Homo sapiens, UniProt P41161 1-510); conditions: protein: recombinant; tags: N-terminal GST; dsDNA, one strand shown
# ETV5, sequence (P41161 whole entry): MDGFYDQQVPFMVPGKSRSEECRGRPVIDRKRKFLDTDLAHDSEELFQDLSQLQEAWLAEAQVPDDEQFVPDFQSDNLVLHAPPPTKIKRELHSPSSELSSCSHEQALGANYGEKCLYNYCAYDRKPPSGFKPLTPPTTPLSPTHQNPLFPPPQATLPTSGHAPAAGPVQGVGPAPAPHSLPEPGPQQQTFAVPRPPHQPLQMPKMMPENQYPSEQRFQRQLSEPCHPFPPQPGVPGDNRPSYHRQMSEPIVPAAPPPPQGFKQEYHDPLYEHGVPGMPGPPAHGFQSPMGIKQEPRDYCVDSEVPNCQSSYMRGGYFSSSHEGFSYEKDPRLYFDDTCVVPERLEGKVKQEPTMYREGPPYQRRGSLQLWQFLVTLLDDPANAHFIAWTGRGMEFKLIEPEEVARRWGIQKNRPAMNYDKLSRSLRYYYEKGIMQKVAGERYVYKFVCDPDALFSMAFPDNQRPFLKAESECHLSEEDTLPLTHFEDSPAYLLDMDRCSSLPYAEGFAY
# Outline: as §1
# [3] = target: HSF1 (Homo sapiens, UniProt Q00613 1-529); conditions: protein: recombinant; tags: N-terminal GST; chain copies: 3; dsDNA, one strand shown
# HSF1, sequence (Q00613 whole entry): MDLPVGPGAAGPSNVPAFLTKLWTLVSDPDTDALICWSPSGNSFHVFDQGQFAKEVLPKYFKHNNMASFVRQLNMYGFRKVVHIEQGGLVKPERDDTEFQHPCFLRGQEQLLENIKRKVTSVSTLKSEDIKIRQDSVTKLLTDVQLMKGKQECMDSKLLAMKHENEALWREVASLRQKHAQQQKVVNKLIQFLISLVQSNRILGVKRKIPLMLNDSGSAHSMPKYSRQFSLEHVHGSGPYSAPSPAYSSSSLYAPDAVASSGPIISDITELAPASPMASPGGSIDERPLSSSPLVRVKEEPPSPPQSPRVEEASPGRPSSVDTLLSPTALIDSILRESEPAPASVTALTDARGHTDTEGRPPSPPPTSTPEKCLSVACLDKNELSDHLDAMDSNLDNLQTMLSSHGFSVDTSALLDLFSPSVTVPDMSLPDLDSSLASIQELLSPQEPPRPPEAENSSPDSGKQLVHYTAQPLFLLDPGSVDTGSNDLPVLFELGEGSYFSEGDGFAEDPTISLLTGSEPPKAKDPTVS
# Outline: as §1
# [4] = target: T2, SPIC (Homo sapiens, UniProt Q8N5J4 1-248); conditions: protein: recombinant; tags: N-terminal GST; dsDNA, one strand shown
# T2 sequence: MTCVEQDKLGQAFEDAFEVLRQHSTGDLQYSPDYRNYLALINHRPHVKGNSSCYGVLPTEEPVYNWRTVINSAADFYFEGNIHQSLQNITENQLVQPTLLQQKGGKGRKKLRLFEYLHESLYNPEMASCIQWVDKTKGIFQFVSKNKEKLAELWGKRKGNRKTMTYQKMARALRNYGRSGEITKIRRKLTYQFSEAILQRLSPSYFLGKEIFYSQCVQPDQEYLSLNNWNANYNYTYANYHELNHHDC
# Outline: as §1
# [5] = target: ELF4 (Homo sapiens, UniProt Q99607 1-663); conditions: protein: recombinant; tags: N-terminal GST; dsDNA, one strand shown
# ELF4, sequence (Q99607 whole entry): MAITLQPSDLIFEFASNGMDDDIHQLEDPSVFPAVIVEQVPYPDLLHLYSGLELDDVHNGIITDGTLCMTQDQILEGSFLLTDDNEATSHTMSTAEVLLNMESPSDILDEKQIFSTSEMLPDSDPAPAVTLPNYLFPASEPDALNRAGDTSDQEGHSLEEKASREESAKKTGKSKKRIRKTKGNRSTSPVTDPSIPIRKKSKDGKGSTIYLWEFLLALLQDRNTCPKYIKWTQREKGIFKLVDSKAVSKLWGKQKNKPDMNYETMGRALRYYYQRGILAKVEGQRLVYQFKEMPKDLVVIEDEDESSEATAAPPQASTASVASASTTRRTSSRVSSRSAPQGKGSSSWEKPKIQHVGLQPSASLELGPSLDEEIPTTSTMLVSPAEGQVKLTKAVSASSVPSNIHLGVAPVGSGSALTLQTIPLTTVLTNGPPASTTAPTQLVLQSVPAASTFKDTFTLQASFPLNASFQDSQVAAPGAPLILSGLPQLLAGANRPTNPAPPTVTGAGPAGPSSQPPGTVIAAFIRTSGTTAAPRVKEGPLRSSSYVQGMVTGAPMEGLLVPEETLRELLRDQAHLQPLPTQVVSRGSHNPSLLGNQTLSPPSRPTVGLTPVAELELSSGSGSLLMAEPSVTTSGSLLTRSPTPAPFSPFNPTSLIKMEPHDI
# Outline: as §1
# [6] = target: T3, ELK4 (Homo sapiens, UniProt P28324-2 1-405); conditions: protein: recombinant; tags: N-terminal GST; dsDNA, one strand shown
# T3 sequence: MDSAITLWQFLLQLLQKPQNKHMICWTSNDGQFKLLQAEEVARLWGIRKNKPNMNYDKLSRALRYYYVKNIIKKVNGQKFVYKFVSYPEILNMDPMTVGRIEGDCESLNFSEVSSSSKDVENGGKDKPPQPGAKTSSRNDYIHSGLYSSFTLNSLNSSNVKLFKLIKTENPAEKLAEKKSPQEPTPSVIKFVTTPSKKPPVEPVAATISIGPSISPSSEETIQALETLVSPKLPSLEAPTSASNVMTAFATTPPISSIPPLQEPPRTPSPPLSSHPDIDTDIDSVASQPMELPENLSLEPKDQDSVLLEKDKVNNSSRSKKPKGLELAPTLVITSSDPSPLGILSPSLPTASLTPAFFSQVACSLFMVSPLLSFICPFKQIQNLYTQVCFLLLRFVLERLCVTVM
# Outline: as §1
# [7] = target: T4, ETV2 (Homo sapiens, UniProt O00321 1-342); conditions: protein: recombinant; tags: N-terminal GST; dsDNA, one strand shown
# T4 sequence: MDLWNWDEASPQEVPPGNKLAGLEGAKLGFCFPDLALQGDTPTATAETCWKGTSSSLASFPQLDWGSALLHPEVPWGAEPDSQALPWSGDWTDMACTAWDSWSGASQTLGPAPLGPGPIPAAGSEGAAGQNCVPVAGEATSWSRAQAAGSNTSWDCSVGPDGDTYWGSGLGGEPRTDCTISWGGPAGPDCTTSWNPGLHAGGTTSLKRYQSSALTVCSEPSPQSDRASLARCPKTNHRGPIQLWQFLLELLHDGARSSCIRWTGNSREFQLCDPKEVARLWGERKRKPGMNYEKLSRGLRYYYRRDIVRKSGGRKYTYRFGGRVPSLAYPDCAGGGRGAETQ
# Outline: as §1
# [8] = target: T5, ELF3 (Homo sapiens, UniProt P78545 1-371); conditions: protein: recombinant; tags: N-terminal GST; dsDNA, one strand shown
# T5 sequence: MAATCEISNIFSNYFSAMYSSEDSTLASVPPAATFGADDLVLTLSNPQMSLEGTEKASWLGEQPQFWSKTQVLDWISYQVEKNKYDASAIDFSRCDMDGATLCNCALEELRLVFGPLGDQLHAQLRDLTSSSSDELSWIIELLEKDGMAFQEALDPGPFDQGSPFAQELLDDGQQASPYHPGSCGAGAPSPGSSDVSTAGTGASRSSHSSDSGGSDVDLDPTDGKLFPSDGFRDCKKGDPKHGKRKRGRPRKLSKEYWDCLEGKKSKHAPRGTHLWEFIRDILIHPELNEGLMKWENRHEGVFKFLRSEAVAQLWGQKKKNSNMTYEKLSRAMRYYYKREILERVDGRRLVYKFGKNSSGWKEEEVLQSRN
# Outline: as §1
# [9] = target: CRX (Homo sapiens, UniProt O43186 1-299); conditions: protein: recombinant; tags: N-terminal GST; dsDNA, one strand shown
# CRX, sequence (O43186 whole entry): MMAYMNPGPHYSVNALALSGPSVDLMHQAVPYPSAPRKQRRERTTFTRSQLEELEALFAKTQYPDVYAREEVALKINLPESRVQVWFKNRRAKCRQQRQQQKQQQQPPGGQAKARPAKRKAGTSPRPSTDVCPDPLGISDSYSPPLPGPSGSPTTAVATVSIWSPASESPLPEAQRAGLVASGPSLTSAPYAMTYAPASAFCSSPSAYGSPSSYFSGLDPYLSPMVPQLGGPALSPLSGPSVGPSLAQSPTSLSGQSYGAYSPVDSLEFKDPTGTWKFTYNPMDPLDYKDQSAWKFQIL
# Outline: as §1
# [10] = target: ETV1 (Homo sapiens, UniProt P50549 1-477); conditions: protein: recombinant; tags: N-terminal GST; dsDNA, one strand shown
# ETV1, sequence (P50549 whole entry): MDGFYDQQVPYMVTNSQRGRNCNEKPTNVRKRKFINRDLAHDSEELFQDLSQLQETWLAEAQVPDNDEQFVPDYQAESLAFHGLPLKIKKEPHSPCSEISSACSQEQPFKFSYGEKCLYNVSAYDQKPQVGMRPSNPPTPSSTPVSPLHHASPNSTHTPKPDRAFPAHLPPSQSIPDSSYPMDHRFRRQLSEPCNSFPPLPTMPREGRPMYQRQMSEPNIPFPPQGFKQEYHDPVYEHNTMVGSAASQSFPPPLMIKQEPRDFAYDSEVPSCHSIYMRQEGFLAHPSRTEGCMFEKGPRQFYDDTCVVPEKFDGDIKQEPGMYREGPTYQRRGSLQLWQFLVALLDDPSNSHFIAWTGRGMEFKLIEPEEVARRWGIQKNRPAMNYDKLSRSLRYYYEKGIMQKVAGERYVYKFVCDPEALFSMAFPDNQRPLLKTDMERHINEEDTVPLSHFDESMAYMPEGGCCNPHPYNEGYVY
# Outline: as §1
# [11] = target: T6, ERF (Homo sapiens, UniProt P50548 1-548); conditions: protein: recombinant; tags: N-terminal GST; dsDNA, one strand shown
# T6 sequence: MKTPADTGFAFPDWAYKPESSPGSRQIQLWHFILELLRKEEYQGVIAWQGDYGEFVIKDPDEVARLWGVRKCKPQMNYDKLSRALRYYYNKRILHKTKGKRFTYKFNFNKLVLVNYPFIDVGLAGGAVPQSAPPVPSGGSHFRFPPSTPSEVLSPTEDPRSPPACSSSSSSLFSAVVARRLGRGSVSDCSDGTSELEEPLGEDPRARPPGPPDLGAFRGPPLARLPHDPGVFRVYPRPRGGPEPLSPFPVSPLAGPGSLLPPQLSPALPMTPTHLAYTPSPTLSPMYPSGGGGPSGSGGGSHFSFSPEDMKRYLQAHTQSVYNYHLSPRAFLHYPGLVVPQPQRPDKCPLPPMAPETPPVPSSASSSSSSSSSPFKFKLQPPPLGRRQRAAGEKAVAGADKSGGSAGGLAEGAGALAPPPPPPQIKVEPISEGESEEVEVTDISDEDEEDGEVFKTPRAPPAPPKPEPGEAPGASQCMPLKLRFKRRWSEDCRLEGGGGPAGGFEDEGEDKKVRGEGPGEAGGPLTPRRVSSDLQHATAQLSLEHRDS
# Outline: as §1
# [12] = target: T7, ETV3L (Homo sapiens, UniProt Q6ZN32 1-361); conditions: protein: recombinant; tags: N-terminal GST; dsDNA, one strand shown
# T7 sequence: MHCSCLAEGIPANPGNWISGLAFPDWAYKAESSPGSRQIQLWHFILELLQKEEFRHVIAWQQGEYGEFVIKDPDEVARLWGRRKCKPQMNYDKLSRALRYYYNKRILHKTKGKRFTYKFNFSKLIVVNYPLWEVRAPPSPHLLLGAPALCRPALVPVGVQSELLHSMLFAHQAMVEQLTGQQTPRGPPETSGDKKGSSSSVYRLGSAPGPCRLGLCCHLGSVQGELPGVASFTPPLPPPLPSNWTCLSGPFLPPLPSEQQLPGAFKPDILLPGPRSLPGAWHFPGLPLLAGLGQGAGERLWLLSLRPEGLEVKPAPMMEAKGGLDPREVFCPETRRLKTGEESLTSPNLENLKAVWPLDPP
# Outline: as §1
# [13] = target: T8, ETS2 (Homo sapiens, UniProt P15036 1-469); conditions: protein: recombinant; tags: N-terminal GST; dsDNA, one strand shown
# T8 sequence: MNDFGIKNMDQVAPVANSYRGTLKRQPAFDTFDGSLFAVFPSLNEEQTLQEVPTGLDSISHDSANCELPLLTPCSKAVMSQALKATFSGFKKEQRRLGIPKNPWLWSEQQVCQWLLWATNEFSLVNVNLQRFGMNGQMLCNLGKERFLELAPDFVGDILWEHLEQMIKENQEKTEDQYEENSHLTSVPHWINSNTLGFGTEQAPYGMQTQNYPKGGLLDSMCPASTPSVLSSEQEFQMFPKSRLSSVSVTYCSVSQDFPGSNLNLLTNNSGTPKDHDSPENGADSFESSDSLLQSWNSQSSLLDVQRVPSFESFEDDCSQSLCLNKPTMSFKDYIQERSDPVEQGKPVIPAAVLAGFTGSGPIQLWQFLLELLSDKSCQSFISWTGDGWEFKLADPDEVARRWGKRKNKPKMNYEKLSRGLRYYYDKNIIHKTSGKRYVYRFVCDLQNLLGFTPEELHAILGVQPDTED
# Outline: as §1
# [14] = target: T9, SPDEF (Homo sapiens, UniProt O95238 1-335); conditions: protein: recombinant; tags: N-terminal GST; dsDNA, one strand shown
# T9 sequence: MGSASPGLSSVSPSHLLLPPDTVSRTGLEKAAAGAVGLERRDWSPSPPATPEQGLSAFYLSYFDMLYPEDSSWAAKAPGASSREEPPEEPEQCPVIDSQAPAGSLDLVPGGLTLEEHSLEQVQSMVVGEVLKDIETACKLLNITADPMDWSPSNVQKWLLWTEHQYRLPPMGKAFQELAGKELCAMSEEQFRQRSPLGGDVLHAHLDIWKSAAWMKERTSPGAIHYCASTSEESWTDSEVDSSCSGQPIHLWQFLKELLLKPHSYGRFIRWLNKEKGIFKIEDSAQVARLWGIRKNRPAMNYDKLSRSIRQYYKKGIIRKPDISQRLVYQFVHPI
# Outline: as §1
# [15] = target: T10, ETV7 (Homo sapiens, UniProt Q9Y603 1-341); conditions: protein: recombinant; tags: N-terminal GST; dsDNA, one strand shown
# T10 sequence: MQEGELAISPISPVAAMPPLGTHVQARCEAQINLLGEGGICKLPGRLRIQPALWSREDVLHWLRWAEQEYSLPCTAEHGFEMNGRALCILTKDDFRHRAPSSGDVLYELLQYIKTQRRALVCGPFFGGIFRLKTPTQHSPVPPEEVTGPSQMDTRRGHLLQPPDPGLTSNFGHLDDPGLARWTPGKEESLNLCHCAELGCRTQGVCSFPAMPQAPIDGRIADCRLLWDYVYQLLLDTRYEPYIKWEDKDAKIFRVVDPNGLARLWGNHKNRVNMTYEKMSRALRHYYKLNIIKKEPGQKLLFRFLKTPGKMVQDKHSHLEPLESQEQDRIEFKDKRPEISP
# Outline: as §1
# [16] = target: T11, ELF5 (Homo sapiens, UniProt Q9UKW6-2 1-255); conditions: protein: recombinant; tags: N-terminal GST; dsDNA, one strand shown
# T11 sequence: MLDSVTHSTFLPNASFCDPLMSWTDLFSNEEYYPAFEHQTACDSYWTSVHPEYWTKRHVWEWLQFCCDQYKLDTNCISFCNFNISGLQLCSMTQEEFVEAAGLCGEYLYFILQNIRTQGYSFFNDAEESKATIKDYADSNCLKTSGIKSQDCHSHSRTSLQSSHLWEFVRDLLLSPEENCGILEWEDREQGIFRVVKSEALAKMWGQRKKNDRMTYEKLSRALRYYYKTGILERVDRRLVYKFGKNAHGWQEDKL
# Outline: as §1
# [17] = target: T12, ETV3 (Homo sapiens, UniProt P41162-2 1-143); conditions: protein: recombinant; tags: N-terminal GST; dsDNA, one strand shown
# T12 sequence: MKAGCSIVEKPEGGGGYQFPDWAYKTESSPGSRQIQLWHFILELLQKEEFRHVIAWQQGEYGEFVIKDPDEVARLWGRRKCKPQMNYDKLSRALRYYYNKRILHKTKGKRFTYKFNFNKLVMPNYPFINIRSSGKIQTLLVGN
# Outline: as §1
# [18] = target: ETV6 (Homo sapiens, UniProt P41212 1-452); conditions: protein: recombinant; tags: N-terminal GST; dsDNA, one strand shown
# ETV6, sequence (P41212 whole entry): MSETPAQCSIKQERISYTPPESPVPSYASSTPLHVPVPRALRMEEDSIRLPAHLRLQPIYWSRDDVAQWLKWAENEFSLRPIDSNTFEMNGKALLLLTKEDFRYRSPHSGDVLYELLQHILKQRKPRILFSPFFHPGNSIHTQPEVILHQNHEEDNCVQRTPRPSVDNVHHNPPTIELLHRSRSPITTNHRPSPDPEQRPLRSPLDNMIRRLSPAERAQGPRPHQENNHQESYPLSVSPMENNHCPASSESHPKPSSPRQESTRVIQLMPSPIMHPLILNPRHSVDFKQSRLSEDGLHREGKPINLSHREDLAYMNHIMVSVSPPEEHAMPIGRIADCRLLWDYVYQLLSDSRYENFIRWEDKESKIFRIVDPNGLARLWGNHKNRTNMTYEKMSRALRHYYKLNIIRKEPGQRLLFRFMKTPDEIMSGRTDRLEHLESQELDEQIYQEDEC
# Outline: as §1
sequence,measurement,setting,value
CCCGAA,binding signal,[1],"1.37 fold enrichment (6-mer frequency, TF over GST control)"
same,binding signal,[2],"1.36 fold enrichment (6-mer frequency, TF over GST control)"
same,binding signal,[3],"2.56 fold enrichment (6-mer frequency, TF over GST control)"
same,binding signal,[4],"1.45 fold enrichment (6-mer frequency, TF over GST control)"
same,binding signal,[5],"1.37 fold enrichment (6-mer frequency, TF over GST control)"
same,binding signal,[6],"1.34 fold enrichment (6-mer frequency, TF over GST control)"
same,binding signal,[7],"1.29 fold enrichment (6-mer frequency, TF over GST control)"
same,binding signal,[8],"1.47 fold enrichment (6-mer frequency, TF over GST control)"
same,binding signal,[9],"1.61 fold enrichment (6-mer frequency, TF over GST control)"
same,binding signal,[10],"1.29 fold enrichment (6-mer frequency, TF over GST control)"
same,binding signal,[11],"1.48 fold enrichment (6-mer frequency, TF over GST control)"
same,binding signal,[12],"1.35 fold enrichment (6-mer frequency, TF over GST control)"
same,binding signal,[13],"1.37 fold enrichment (6-mer frequency, TF over GST control)"
same,binding signal,[14],"1.31 fold enrichment (6-mer frequency, TF over GST control)"
same,binding signal,[15],"1.26 fold enrichment (6-mer frequency, TF over GST control)"
same,binding signal,[16],"1.32 fold enrichment (6-mer frequency, TF over GST control)"
same,binding signal,[17],"1.33 fold enrichment (6-mer frequency, TF over GST control)"
same,binding signal,[18],"1.36 fold enrichment (6-mer frequency, TF over GST control)"
